Among the test systems are MOLT-4 leukemia; SR leukemia; OVCAR-8 ovarian; OVCAR-5 ovarian; OVCAR-4 ovarian; SK-OV-3 ovarian; IGROV1 ovarian; OVCAR-3 ovarian; HS 578T breast; NCI/ADR-RES ovarian; T-47D breast; BT-549 breast; SW-620 colon; MCF7 breast; HCT-116 colon; HCC-2998 colon; KM12 colon; MDA-MB-435 melanoma.
Common to all, as to assay: NCI-60 one-dose screen, 48 h (100 = growth as untreated, 0 = no growth, -100 = all killed)
What all share (conditions): 10 µM unless noted

Compounds without any hit were thinned out: in the full panel of roughly 83,000, 20% have a hit.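 Each cell line was grown in a 96-well plate and treated with one concentration of compound for 48 hours. Values below 10 were considered active.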 A number with no mark means an inactive call. Active and inactive are the calls of the source.

With `CCOC(=O)N[C@H]1CCc2c(Br)c(OC)c(OC)c(OC)c2-c2ccc(SC)c(=O)cc21`, the growth in the test on MOLT-4 leukemia is 5.92% (active); in the test on SR leukemia, -5.77% (active); in the test on OVCAR-8 ovarian, 20.2%; with OVCAR-5 ovarian it was 32.5%; in the test with OVCAR-4 ovarian it was 5.73% (active); in the test on SK-OV-3 ovarian it was 52.1%. In addition, the growth is 12.1% in the test on IGROV1 ovarian; -29.4% (active) in the test on OVCAR-3 ovarian; -1.62% (active) in the test on HS 578T breast; 11.8% in the test with NCI/ADR-RES ovarian; 42.6% in the test with T-47D breast; 3.55% (active) in the test on BT-549 breast. For the same compound, the growth with SW-620 colon is 16.7%; with MCF7 breast it was 10.8%; in the test on HCT-116 colon, -5.72% (active); in the test on HCC-2998 colon, 14.6%; with KM12 colon it was -8.71% (active).
For `C/C(=C\c1ccn(-c2ccc(N)c(F)c2)n1)[C@@H]1C[C@@H]2O[C@]2(C)CCC[C@H](C)[C@H](O)[C@@H](C)C(=O)C(C)(C)[C@@H](O)CC(=O)O1`, the growth with MOLT-4 leukemia is 6.16% (active); with SR leukemia, 9.07% (active); in the test with OVCAR-8 ovarian, 24.7%; with OVCAR-5 ovarian, 19.4%; with OVCAR-4 ovarian, 52.2%; with SK-OV-3 ovarian, 50.7%. Also, the growth with IGROV1 ovarian was 34%; with OVCAR-3 ovarian, 2.8% (active); in the test with HS 578T breast, 2.63% (active); in the test with NCI/ADR-RES ovarian, -3.5% (active); with T-47D breast, 38.5%; with BT-549 breast, 12.2%. Further, the growth was -41.1% (active) with MDA-MB-435 melanoma; 44.7% in the test on SW-620 colon; 16.3% in the test with MCF7 breast; 10.7% in the test with HCT-116 colon; 4.73% (active) in the test on HCC-2998 colon; 12.5% in the test with KM12 colon.
In the case of `CC12CCC3C(C=CC4=C(N)C(=O)CCC43C)C1CCC2=O` (stereo unspecified), the growth was 57.2% in the test with MOLT-4 leukemia; -18.1% (active) in the test on SR leukemia; 44% with OVCAR-8 ovarian; 108% with OVCAR-5 ovarian; 62% in the test with OVCAR-4 ovarian; 120% in the test on SK-OV-3 ovarian. In addition, the growth in the test on IGROV1 ovarian is 49.5%; in the test on OVCAR-3 ovarian, 64.6%; in the test on HS 578T breast, 113%; with NCI/ADR-RES ovarian, 68.7%; in the test on T-47D breast, 73.7%; in the test on BT-549 breast, 82.6%. In addition, the growth is 113% with MDA-MB-435 melanoma; 15.4% in the test with SW-620 colon; -16% (active) in the test on MCF7 breast; 6.15% (active) in the test with HCT-116 colon; 96% in the test with HCC-2998 colon; 39.5% in the test on KM12 colon.
For the compound `CC[C@H](C)[C@@H]([C@@H](CC(=O)N1CCC[C@H]1[C@H](OC)[C@@H](C)C(=O)N[C@H](C)[C@@H](O)c1ccccc1)OC)N(C)C(=O)[C@@H](NC(=O)[C@@H](NC)C(C)C)C(C)C`, the growth was 18.3% in the test on MOLT-4 leukemia; 13.8% in the test with SR leukemia; 21% in the test on OVCAR-8 ovarian; 60.9% in the test on OVCAR-5 ovarian; 36.2% with OVCAR-4 ovarian; 14.1% in the test with SK-OV-3 ovarian. In addition, the growth in the test with IGROV1 ovarian was 18.1%; in the test with OVCAR-3 ovarian it was -13.9% (active); with HS 578T breast, 28.9%; in the test with NCI/ADR-RES ovarian, -2.45% (active); in the test on T-47D breast, 87.3%; with BT-549 breast it was 6.48% (active). The growth was 2.42% (active) in the test on MDA-MB-435 melanoma; 32.8% with SW-620 colon; 15.3% in the test with MCF7 breast; 7.3% (active) in the test with HCT-116 colon; 9.29% (active) with HCC-2998 colon; 15.3% with KM12 colon.
For the compound `Cc1ccc(C(=O)NCCCOc2ccc(N3C(N)=NC(N)=NC3(C)C)cc2Cl)cc1S(=O)(=O)F`, the growth with MOLT-4 leukemia was 119%; with SR leukemia, 21.4%; in the test on OVCAR-8 ovarian it was 77.2%; with OVCAR-5 ovarian it was 51.6%; in the test with OVCAR-4 ovarian, 111%; in the test on SK-OV-3 ovarian it was 101%. The growth in the test on IGROV1 ovarian was -28.2% (active); with OVCAR-3 ovarian it was 121%; with HS 578T breast, 109%; with NCI/ADR-RES ovarian, 108%; with T-47D breast it was 104%; in the test with BT-549 breast it was 64.8%. The growth in the test with MDA-MB-435 melanoma was 73.1%; in the test on SW-620 colon it was 65.1%; in the test on MCF7 breast it was 75.4%; in the test on HCT-116 colon it was 62.2%; in the test on HCC-2998 colon it was 89.8%; in the test with KM12 colon, 74.4%.
Regarding `Brc1ccc2c(c1)c(-c1nc(-c3c[nH]c4ncccc34)cs1)cn2CCN1CCCCC1`, the growth with MOLT-4 leukemia was 42%; in the test with SR leukemia, 16.2%; with OVCAR-8 ovarian, 83.5%; in the test on OVCAR-5 ovarian, 109%; in the test on OVCAR-4 ovarian, 74.9%; in the test with SK-OV-3 ovarian, 103%. Also, the growth is 46.8% with IGROV1 ovarian; 85.1% with OVCAR-3 ovarian; 76.7% with HS 578T breast; 75.2% in the test on NCI/ADR-RES ovarian; 66.2% with T-47D breast; 89% in the test with BT-549 breast. Also, the growth is 76.9% in the test with MDA-MB-435 melanoma; 58.4% in the test with SW-620 colon; 47.1% in the test on MCF7 breast; 51% with HCT-116 colon; 38.9% in the test on HCC-2998 colon; 66.2% in the test on KM12 colon.
In the case of `CCCCCCCC(=O)OCC(=O)[C@]1(O)Cc2c(O)c3c(c(O)c2[C@@H](OC2CC(N)C(O)C(C)O2)C1)C(=O)c1c(OC)cccc1C3=O` (stereo partly specified), the growth in the test on MOLT-4 leukemia was -93.1% (active); in the test on SR leukemia, -67.1% (active); in the test on OVCAR-8 ovarian, -95% (active); in the test on OVCAR-5 ovarian, -73.9% (active); with OVCAR-4 ovarian, -72.1% (active); with SK-OV-3 ovarian, -58.5% (active). Also, the growth in the test with IGROV1 ovarian is -66.8% (active); in the test on OVCAR-3 ovarian it was -100% (active); in the test with HS 578T breast, -59.3% (active); in the test on NCI/ADR-RES ovarian it was 50.7%; in the test on T-47D breast, -69.2% (active); with BT-549 breast it was -84% (active). For the same compound, the growth in the test with MDA-MB-435 melanoma was -80.5% (active); in the test with MCF7 breast, -94.4% (active); in the test with HCT-116 colon it was -73.4% (active); in the test with HCC-2998 colon it was -90.1% (active); in the test with KM12 colon, -96.2% (active).
As to `COC[C@@H]1C[C@@]2(C)[C@@H](CC[C@@H]3[C@@H]2CC[C@@]2(C)[C@H]3CC[C@]2(C)O)CC1=O`, the growth in the test with MOLT-4 leukemia was 90.4%; with SR leukemia, 83.7%; in the test with OVCAR-8 ovarian, 95.8%; in the test on OVCAR-5 ovarian it was 97.9%; in the test with OVCAR-4 ovarian, 101%; with SK-OV-3 ovarian it was 98.7%. Further, the growth was 98.9% with IGROV1 ovarian; 106% in the test on OVCAR-3 ovarian; 101% with NCI/ADR-RES ovarian; 88.2% with T-47D breast; 89.1% in the test with BT-549 breast; 108% in the test on MDA-MB-435 melanoma. The growth in the test on SW-620 colon was 110%; in the test on MCF7 breast, 92.7%; in the test with HCT-116 colon it was 96%; with HCC-2998 colon it was 94.9%; in the test on KM12 colon, 101%.
